Non-standard residues stand in square brackets, D forms with d. Residues, ends and D or L forms follow the SMILES beside them. *: point of attachment. Nva = CCC[C@H](N)C(=O)O; Cbz = O=C(OCc1ccccc1)*

This note sets out measurements from PubChem BioAssay (NCATS).

The nature of the test: qHTS profiling of the MIPE4 collection as inhibitors of Plasmodium falciparum (3D7) proliferation (AID 743344).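 Further: scaled between DMSO vehicle wells and 0.29 µM artemisinin as full inhibition.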 Particulars: P. falciparum 3D7 in erythrocytes, SYBR Green DNA fluorescence, 72 h; at 28.5 µM unless noted. The procedure, abridged:
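Parasite DNA was quantified by SYBR Green I fluorescence (ex 485, em 535 nm) after overnight lysis in saponin/Triton buffer at room temperature. Cultures at 0.3% parasitemia and 2.5% hematocrit were first exposed to compound for 72 h at 37 C; signals were normalised to artemisinin (0.29 uM) and vehicle wells.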
On the technique in general: In qHTS, concentration-response curves come from the screen itself.
Consider `Cc1ccc2nc(NCCN)c3ncc(C)n3c2c1`, for which the parasite growth, % of DMSO control is 63.3%.

On to `N[C@H]1CN(c2c(F)cc3c(=O)c(C(=O)O)cn(C4C[C@@H]4F)c3c2Cl)CC12CC2` (stereo not given in full), for which the parasite growth, % of DMSO control is 20.3%.

On to `O=C(C=Cc1ccc(CN(CCO)CCc2c[nH]c3ccccc23)cc1)NO`, for which the parasite growth, % of DMSO control was determined as 4.37%.

Regarding `CC(=O)NC(CS)C(=O)O` (stereo not given), the parasite growth, % of DMSO control amounted to 101%.

In turn, `COc1cccc2c1C(=O)c1c(O)c3c(c(O)c1C2=O)C[C@@](O)(C(C)=O)C[C@H]3O[C@H]1C[C@H](N)[C@H](O)[C@H](C)O1` had a parasite growth, % of DMSO control of 13.5%.

In turn, `Cn1cnc(=N)c2[nH]cnc21` yielded a parasite growth, % of DMSO control of 5.58%.

For `c1cncc(CN2CCC(n3ncc4c(N5CCOCC5)nc(-c5ccc6[nH]ccc6c5)nc43)CC2)c1`, the parasite growth, % of DMSO control stood at 4.76%.

`CC(C(C)N1CC(=O)NC(=O)C1)N1CC(=O)NC(=O)C1` (stereo not given) had a parasite growth, % of DMSO control of 88.4%.

In turn, `CC1=C(C(=O)Nc2cc3cn[nH]c3cc2F)C(c2ccc(Cl)cc2F)N=C(c2ccnc(Cl)c2)N1` (stereo not given) had a parasite growth, % of DMSO control of 13.2%.

`CCN(C(=O)c1c(O)c2c(Cl)cccc2n(C)c1=O)c1ccccc1` gave a parasite growth, % of DMSO control of 94.2%.

With `O=C(CCCCCCC(=O)Nc1cccnc1)NO`, the parasite growth, % of DMSO control came to 5.14%.

In turn, `CN1CCCN(C(=O)c2cccc(-c3ccc(C=C4C(=O)Nc5ccc(Cl)cc54)o3)c2)CC1` showed a parasite growth, % of DMSO control of 3.74%.

The molecule `CCCc1nc(C(C)(C)O)c(C(=O)O)n1Cc1ccc(-c2ccccc2-c2nn[nH]n2)cc1` registered a parasite growth, % of DMSO control of 87.7%.

Consider `O=C(NCc1ccccc1)[C@H](Cc1ccccc1)NC(=O)[C@@H]1O[C@@H]1C(=O)NCCc1ccc(O)cc1`, for which the parasite growth, % of DMSO control turned out to be 17.3%.

Consider `CCC[C@@H](C=O)NC(=O)[C@H](CC(C)C)NC(=O)[C@H](CC(C)C)NC(=O)OCc1ccccc1` (Cbz-Leu-Leu-[Nva]-aldehyde), for which the parasite growth, % of DMSO control stood at 4.86%.
